Data on 13 molecules can be found in PubChem BioAssay (NCI).

Values joined by “and” are separate entries in the source; they are usually repeats but may differ in a detail not shown here. Equal values may be shown once. Compounds without any hit were thinned out: in the full panel of roughly 83,000, 20% have a hit.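 Cell lines were cultured in 96-well plates, exposed to a single compound concentration, and assessed for percent growth 48 hours later.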 Unmarked numbers belong to inactive results. Active and inactive are the calls of the source. Rule for the calls: active = growth percent below 10; inactive = the rest.

The assay concerns MDA-MB-468 breast. Briefly: NCI-60 one-dose screen, 48 h (100 = growth as untreated, 0 = no growth, -100 = all killed). As to conditions: 10 µM unless noted.
On to `NC(N)=Nc1ccc(Oc2cccc(Nc3cccc(C(F)(F)F)c3)c2)cn1`, for which the growth is -37.1% (active). As for `O=C(Nc1nc2ccc(S(=O)(=O)Nc3ccc(C4(C(F)(F)F)CC4)cc3)cc2[nH]1)c1cnccn1`, the figure is -12% (active); as for `CC(=O)Oc1ccc(C2(c3ccc(OC(C)=O)cc3)C(=O)Nc3ccccc32)cc1`, 46.2%.

Consider `CCOC(=O)c1cc2c(n1Cc1cc(OC)c(OC)c(OC)c1)-c1nc(N)sc1CCC2`, for which the growth is 35.8%.

Turning to `CCOc1cccc(-c2nc(N)nc(Nc3ccccc3SSc3ccccc3Nc3nc(N)nc(-c4cccc(OCC)c4)n3)n2)c1`, the growth was 107%. As for `C=CC[n+]1c(/C=C2\Sc3ccccc3N2C)sc(-c2ccccc2)c1-c1ccccc1`, the figure is 1.16% (active); as for `COc1ccc(/C=C/C(=O)NCCO)cc1`, 101%; as for `COc1ccc(-c2nc(Nc3ccc(F)cc3)nc(Nc3ccc4c(c3)nc(C)n4Cc3ccccc3)n2)cc1`, 28.4%. As for `O=C(O)C1C2CC3C(OC(=O)C31)C2Br` (stereo not drawn), the figure is 93.2% and 72.3%. Consider `COc1ccc(Oc2nc(Nc3ccc(N4CCCCC4)nc3)ncc2NC(=O)c2cc(OC)cc(OC)c2)cc1`, for which the growth is 23.4%.

Regarding `OC(COc1ccccc1)CN1CCN(c2ccc(Cl)cc2)CC1` (stereo not drawn), the growth was 104%. With `COC(=O)[C@H](Cc1cn(C)cn1)NC(=O)[C@H](C)NC(=O)Nc1cc(C(F)(F)F)cc(C(F)(F)F)c1` the figure was -82.8% [100 µM] (active); with `Oc1ccc(Cl)cc1CNc1nc2ccccc2[nH]1`, 102%.
